Compound activity from PubChem BioAssay.
MCF10A rereplic = DNA re-replication induction in MCF 10a cells. MCF 10A DNA re-replication, Hoechst nuclear intensity, 48 h. Potency, µM (highest dose often 46.1 µM), without a hit: at the highest dose activity, positive = re-replication, hits mostly activators. 350,000 tested, 2.9% active. AID 624296; note: potency is the fitted concentration of half-maximal effect; % of control where 0% means no effect; nearly all actives have a fitted effect of over 50% in size
Giardia killer = Giardia lamblia killing; activity change, % at 7.66 µM, hits read low; Giardia lamblia trophozoite viability; 340,000 tested, 0.15% active; in the data active = activity change below about -80%; inconclusive = between about -30% and that limit;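 note: parasites exposed to compound for two days anaerobically before the ATP read; % is set by controls: 0 for no effect and ±100 for the full control effect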
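Anaerobic 48 hrs incubation at 37 deg C of 100 trophozoites/well with test compounds; ATPLite 1-Step luminescence, 15-30 min RT, reports cellular ATP as viability.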
SW480 rereplic = DNA re-replication induction in SW480 cells | SW480 DNA re-replication, Hoechst DNA content imaging, 48 h | Potency, µM (series often up to 46.1 µM), for the others: top-dose re-replication activation, most hits filed as activators | 340,000 tested, 1.8% active | AID 624297; note: potency is the fitted concentration of half-maximal effect; % of control where 0% means no effect; nearly all actives have a fitted effect of over 55% in size
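SW480 cells exposed to compounds for 48 hr at 37 C, 5% CO2, then Hoechst-stained 40 min. Nuclear DNA content imaged by fluorescence scanning (405 nm excitation, 500-530 nm emission); re-replication scored as increased high-intensity nuclei.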
Vif-APOBEC3G blk = Vif-A3G binding inhibition | HeLa A3G-eYFP + Vif (tagged APOBEC3G with the HIV-1 protein that degrades it), YFP fluorescence, overnight | AID 602310 | Potency, µM (top dose mostly 46.1 µM), for the others: top-dose activity, negative = active, hits mostly inhibitors | 410,000 tested, 0.076% active | Q9HC16; note: potency is the fitted concentration of half-maximal effect; % is set by controls: 0 for no effect and ±100 for the full control effect; nearly all actives have a fitted effect of over 60% in size
Target sequence (Q9HC16 whole entry, looked up): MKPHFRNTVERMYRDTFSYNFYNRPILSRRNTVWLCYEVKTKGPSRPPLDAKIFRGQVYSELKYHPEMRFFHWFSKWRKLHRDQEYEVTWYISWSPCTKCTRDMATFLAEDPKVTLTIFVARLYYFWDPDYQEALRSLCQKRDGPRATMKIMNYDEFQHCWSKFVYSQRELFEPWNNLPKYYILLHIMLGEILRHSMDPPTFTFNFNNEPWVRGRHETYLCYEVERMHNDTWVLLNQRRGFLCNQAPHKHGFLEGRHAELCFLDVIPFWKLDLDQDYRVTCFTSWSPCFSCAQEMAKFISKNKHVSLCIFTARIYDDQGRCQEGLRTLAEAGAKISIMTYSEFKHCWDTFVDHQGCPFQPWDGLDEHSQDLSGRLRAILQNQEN
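Read-out is eYFP fluorescence (Ex 488/Em 500-530) from Vif-expressing HeLa A3G-eYFP cells; more signal means A3G escaped Vif-mediated degradation. Cells plated overnight, compound pinned in, incubated overnight at 37 deg C.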
IL-1B inflam inh = blocks inflammasome-driven IL-1 beta release | AID 743279 | activity change, % at 57.5 µM | THP-1 LPS/ATP IL-1B secretion, AlphaLISA, 16 h; stronger effect = lower value | 360,000 tested, 4.7% active; in the data active = activity change below about -50%; inconclusive = mostly about -30% to -49%; note: % is set by controls: 0 for no effect and ±100 for the full control effect
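Secreted IL-1B measured by AlphaLISA bead assay after 16 h compound exposure of THP-1 cells; compounds (final up to 57.5 uM) added 1 h before LPS (250 ng/mL) and ATP (1.25 mM) stimulation; lower signal means less secretion.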
Vif-A3F inh = Vif-A3F binding inhibition; AID 602313; 390,000 tested, 0.2% active; Potency, µM (titrated, usually from 46.1 µM), inactives show top-dose activity, negative = active; HeLa A3F-eYFP + Vif (tagged APOBEC3F with the HIV-1 protein that degrades it), YFP fluorescence increase; note: potency is the fitted concentration of half-maximal effect; % of control where 0% means no effect; nearly all actives have a fitted effect of over 65% in size
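HeLa cells stably expressing Vif plus C-terminally eYFP-tagged A3F were seeded, incubated overnight at 37 deg C, dosed with compound, incubated overnight again at 37 deg C. Yellow fluorescence (Ex 488/Em 500-530) reported blocked Vif-mediated A3F-eYFP degradation.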
* marks the source's active call; other numbers are inactive results; [ ] = dose if it differs, or a comment. Shown are actives, neighbours in structure and some others; about 6.9% of the full set was active somewhere. Unless noted, calls come from the whole dose curve; as a rule, active = well fitted curve in the direction sought with a large enough effect; inconclusive = small, poorly fitted or top-dose-only effect, or another doubt; inactive = no such curve, though single readings can be large; an effect the other way counts as inactive or inconclusive.

For COc1ccc(CCNC(=O)Cn2nc(C)n3c(cc4cc(F)ccc43)c2=O)cc1OC the results were Vif-APOBEC3G blk -4% and Vif-A3F inh 0%.
Screening O=C(Nc1ccc(Cn2ccnc2)cc1)c1cccc(C(F)(F)F)c1 returned MCF10A rereplic inconclusive, Giardia killer 15, SW480 rereplic -40%, Vif-APOBEC3G blk 3%, IL-1B inflam inh -54* and Vif-A3F inh -4%.
`CC(C)(C)C(=O)/C(=C/c1ccc(Cl)cc1)n1cncn1` gave MCF10A rereplic 6.5µM*, Giardia killer -14, SW480 rereplic inconclusive, Vif-APOBEC3G blk inconclusive, IL-1B inflam inh -97* and Vif-A3F inh -7%.
`COc1ccc(C(=O)Nn2c(SCC(=O)N3CCC(C)CC3)nc3ccccc3c2=O)cc1` gave MCF10A rereplic 2%, Giardia killer inconclusive, SW480 rereplic -2%, Vif-APOBEC3G blk 1%, IL-1B inflam inh -53* and Vif-A3F inh -8%.
`Cn1c(N)cc(=O)n(Cc2ccccc2)c1=O` gave MCF10A rereplic -11%, Giardia killer 6, SW480 rereplic -6%[9.22 µM], Vif-APOBEC3G blk -1%, IL-1B inflam inh 23 and Vif-A3F inh -1%.
`COC(=O)c1c(NC(=O)CCCOc2ccc(C)cc2)sc2c1C(C(=O)OC)CC2` (stereo not given) gave Giardia killer 16, Vif-APOBEC3G blk 8% and Vif-A3F inh 3%.
For Cc1ccccc1OCC(O)CN(Cc1ccccc1O)C1CCCCC1 (stereo not given) the results were MCF10A rereplic inconclusive, Giardia killer -19, SW480 rereplic -11%[1.84 µM], Vif-APOBEC3G blk 0%, IL-1B inflam inh -66* and Vif-A3F inh -11%.
COc1cc2ccnc(C=O)c2cc1OC was read as Vif-APOBEC3G blk -8%, IL-1B inflam inh -6 and Vif-A3F inh 1%.
For COC(=O)c1c(NC(=O)c2ccccc2)sc(C(=O)c2ccccc2)c1C the results were MCF10A rereplic 6.5µM*, Giardia killer 18, SW480 rereplic 2%, Vif-APOBEC3G blk -1%, IL-1B inflam inh 20 and Vif-A3F inh -11%.
`Cc1[nH]nc2c1C(C1CC=CCC1)C(C#N)=C(N)O2` (stereo not given) gave MCF10A rereplic inconclusive, Giardia killer -13, SW480 rereplic inconclusive, Vif-APOBEC3G blk -17%, IL-1B inflam inh -112* and Vif-A3F inh -12%.
Screening COc1ccccc1NC(=O)O/N=C(\N)c1ccccc1 returned MCF10A rereplic inconclusive, Giardia killer 7, SW480 rereplic 12µM*, Vif-APOBEC3G blk 2%, IL-1B inflam inh 13 and Vif-A3F inh -6%.
CCc1c(C)nc2nncn2c1NCc1ccccc1 was read as Vif-APOBEC3G blk 6% and Vif-A3F inh 4%.
Screening CCc1cccc(NC(=O)C2CCCN2S(=O)(=O)c2ccc3nc(-c4ccccc4)[nH]c3c2)c1 (stereo not given) returned Vif-APOBEC3G blk -2% and Vif-A3F inh -1%.
For CCOC(=O)C1CCN(Cc2ccc(O)c3ncccc23)CC1 the results were MCF10A rereplic 4.1µM*, Giardia killer -22, SW480 rereplic 0.92µM*, Vif-APOBEC3G blk -13%, IL-1B inflam inh 13 and Vif-A3F inh -4%.
Cc1sc2ncn(CC(=O)N3CCN(c4ccccc4F)CC3)c(=O)c2c1S(=O)(=O)N1CCN(c2ncccn2)CC1 was read as Vif-APOBEC3G blk -4% and Vif-A3F inh -3%.
For CCn1nnnc1Sc1nc(C)nc2scc(-c3ccccc3)c12 the results were Vif-APOBEC3G blk 0%.
Screening COc1ccc(-c2nnc(SCC(=O)NC3CCCC3)nc2-c2ccc(OC)c(OC)c2)cc1OC returned Vif-APOBEC3G blk -8% and Vif-A3F inh 6%.
`COc1ccc(-c2[nH]c(-c3ccc(F)cc3)nc2SCC(=O)Nc2ccc(OC)c(OC)c2)cc1` gave Vif-APOBEC3G blk -1% and Vif-A3F inh 2%.
`Cc1cc(C)cc(-n2c(SCC(N)=O)nc3c([nH]c4ccccc43)c2=O)c1` gave Vif-APOBEC3G blk inconclusive and Vif-A3F inh -7%.
For COc1ccc(OC)c(/C=C/C(=O)c2ccc3c(c2)OCCO3)c1 the results were MCF10A rereplic 21µM*, Giardia killer -26, SW480 rereplic 8%, Vif-APOBEC3G blk inconclusive, IL-1B inflam inh -101* and Vif-A3F inh 6%.
Screening COCCCN(Cc1ccco1)C(=O)c1cc2c(s1)-c1ccccc1OC2 returned Vif-APOBEC3G blk -11% and Vif-A3F inh 4%.
For CCC(C)[C@@H](NC(=O)OC(C)(C)C)c1nnc(S(=O)(=O)Cc2cccc(C)c2)o1 (stereo not given in full) the results were MCF10A rereplic 16µM*, Giardia killer 1, SW480 rereplic inconclusive, Vif-APOBEC3G blk -20%, IL-1B inflam inh -116* and Vif-A3F inh -10%.
CCOC(=O)Cc1csc(NC(=O)CCc2ccc(S(=O)(=O)N3CCOCC3)cc2)n1 was read as MCF10A rereplic inconclusive, Giardia killer 1, SW480 rereplic 23µM*, Vif-APOBEC3G blk 2%, IL-1B inflam inh 15 and Vif-A3F inh -2%.
For O=C(Nc1nnc2n1CCS2)c1cc(C(F)(F)F)cc(C(F)(F)F)c1 the results were Vif-APOBEC3G blk 0% and Vif-A3F inh -10%.
For COc1ccc(NC(=O)CN(C)C(=O)Cc2n[nH]c(=O)c3ccccc23)cc1 the results were MCF10A rereplic 14%, Giardia killer -7, SW480 rereplic 23µM*, Vif-APOBEC3G blk 2%, IL-1B inflam inh 31 and Vif-A3F inh 0%.
`COc1ccc(-c2cc3nc(C4CCN(C(=O)OC(C)(C)C)CC4)c(C(=O)Nc4cc(Cl)cc(Cl)c4)cn3n2)cc1` gave Vif-APOBEC3G blk -1% and Vif-A3F inh -5%.
Screening C/C=C(\NNC(C)=O)c1ccc(O)cc1 returned Vif-APOBEC3G blk -12%.
`CCCN(CCC)c1nc(N)c(C#N)c(CC#N)c1C#N` gave MCF10A rereplic 6.5µM*, Giardia killer 5, SW480 rereplic 14%, Vif-APOBEC3G blk -4%, IL-1B inflam inh 25 and Vif-A3F inh -4%.
N#Cc1c(Nc2ccc(Cl)cc2)s[nH]c1=O was read as MCF10A rereplic 18µM*, Giardia killer -8, SW480 rereplic inconclusive, Vif-APOBEC3G blk -5%, IL-1B inflam inh -73* and Vif-A3F inh -9%.
